Data taken from PubChem BioAssay (Tox21).
Results filed as inconclusive are left out. Activity calls are given as the source filed them. Unless noted, the call rests on the fitted dose curve; in most records, active means well fitted curve in the direction sought with a large enough effect in the repeat runs; inconclusive means weak or mixed curves; inactive means flat fitted curve, though single readings scatter.

Key:
[1] = qHTS assay to test for compound auto fluorescence at 535 nm (green) in HEK293 cells (AID 720680)
[2] = qHTS assay to test for compound auto fluorescence at 460 nm (blue) in HEK293 cell free culture (AID 720681)
Outline: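 Compounds were added to cell-free DMEM with 10% FBS and fluorescence read directly. The blue channel used 405 nm excitation and 460 nm emission, with triamterene as the reference fluorophore.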

[3] = qHTS assay to test for compound auto fluorescence at 535 nm (green) in HEK293 cell free culture (AID 720682)
Outline: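 Read-out: 485/535 nm fluorescence intensity, calibrated against fluorescein. Medium only (DMEM + 10% FBS, no cells); test compound or DMSO vehicle added by pintool before plate reading.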

[4] = qHTS assay to test for compound auto fluorescence at 590 nm (red) in HepG2 cell free culture (AID 720684)
Outline: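 Auto fluorescence equivalency versus Rose Bengal sodium, red channel Ex/Em 540/590 nm; compounds in cell-free MEM/10% FBS; DMSO vehicle control.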

[5] = qHTS assay to test for compound auto fluorescence at 460 nm (blue) in HepG2 cell free culture (AID 720685)
Outline: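 Cell-free plates of MEM plus 10% FBS received 23 nL compound or DMSO vehicle; blue-channel (405/460 nm) intensity scored against triamterene as reference fluorophore.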

[6] = qHTS assay to test for compound auto fluorescence at 535 nm (green) in HepG2 cell free culture (AID 720686)
[7] = qHTS assay to test for compound auto fluorescence at 460 nm (blue) in HepG2 cells (AID 720687)
Outline: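 HepG2 cells in MEM with 10% FBS, attached overnight at 37 C, were exposed to compound or DMSO for 1 hr at 37 C, 5% CO2. Blue fluorescence was read at 405/460 nm, with triamterene as reference fluorophore.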

[8] = target: Glucocorticoid receptor (Homo sapiens) (UniProt P04150); assay: qHTS assay to identify small molecule agonists of the glucocorticoid receptor (GR) signaling pathway (AID 720691; active means well fitted activation curve with a large enough effect in the signal ratio in the repeat runs, not every such curve was filed as active; the % refers to the signal ratio)
Glucocorticoid receptor (Homo sapiens), sequence (P04150 whole entry, looked up): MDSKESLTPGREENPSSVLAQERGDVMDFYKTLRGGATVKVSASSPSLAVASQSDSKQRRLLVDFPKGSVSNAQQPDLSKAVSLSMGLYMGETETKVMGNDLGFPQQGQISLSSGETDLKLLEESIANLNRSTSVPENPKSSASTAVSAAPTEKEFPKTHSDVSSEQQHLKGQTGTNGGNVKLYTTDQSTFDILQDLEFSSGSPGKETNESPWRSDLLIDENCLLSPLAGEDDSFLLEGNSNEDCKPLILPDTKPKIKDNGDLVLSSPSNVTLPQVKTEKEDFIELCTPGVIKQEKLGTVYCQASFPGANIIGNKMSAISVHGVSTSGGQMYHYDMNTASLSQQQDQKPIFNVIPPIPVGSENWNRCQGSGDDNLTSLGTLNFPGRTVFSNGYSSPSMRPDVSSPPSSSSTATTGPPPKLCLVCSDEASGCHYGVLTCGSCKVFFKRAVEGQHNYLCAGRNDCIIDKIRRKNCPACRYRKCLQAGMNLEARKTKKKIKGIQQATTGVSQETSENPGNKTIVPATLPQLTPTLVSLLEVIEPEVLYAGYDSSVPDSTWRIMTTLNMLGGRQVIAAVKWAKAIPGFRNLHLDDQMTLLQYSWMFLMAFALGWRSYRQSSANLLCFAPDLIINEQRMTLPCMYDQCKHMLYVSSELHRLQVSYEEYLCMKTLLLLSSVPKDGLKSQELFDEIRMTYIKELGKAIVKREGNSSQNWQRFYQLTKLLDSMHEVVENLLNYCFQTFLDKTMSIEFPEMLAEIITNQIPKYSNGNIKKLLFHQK
Outline: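 HeLa GR-bla reporter line; cells pre-incubated 4 h, compound in DMSO 18 h at 37 C; LiveBLAzer B/G FRET substrate 2 h RT; fluorescence intensity read-out.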

[9] = target: Glucocorticoid receptor (Homo sapiens) (UniProt P04150); assay: qHTS assay to identify small molecule antagonists of the glucocorticoid receptor (GR) signaling pathway (AID 720692; active means well fitted inhibition curve with a large enough effect in the signal ratio in the repeat runs, not every such curve was filed as active; the % refers to the signal ratio)
Outline: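 Read-out: beta-lactamase FRET substrate fluorescence, 2 h at room temperature, in HeLa cells stably carrying a GRE-driven bla reporter. Compounds were co-incubated with 5 nM dexamethasone agonist (final) for 18 h at 37 C.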

[10] = qHTS assay to test for compound auto fluorescence at 590 nm (red) in HEK293 cell free culture (AID 720683)
Outline: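 Cell-free wells of DMEM with 10% FBS received compound, and intrinsic fluorescence was read at excitation/emission 540/590 nm. Values expressed as equivalence to Rose Bengal sodium.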
On the % scale 0 is the no-effect control and ±100 the full control effect.

O=C(/C=C/c1ccc([N+](=O)[O-])cc1)c1ccccc1
inactive: outcome [1] | Potency [2] | outcome [3] | outcome [4] | Potency [5] | outcome [6] | Potency [7] | Potency [8]

COc1cc(NS(=O)(=O)c2ccc(N)cc2)nc(C)n1
inactive: outcome [1] | Potency [2] | outcome [3] | Potency [5] | outcome [6] | Potency [7] | Potency [8] | Potency [9]

O=C(O)CCC(=O)OC[C@@H](NC(=O)C(Cl)Cl)[C@H](O)c1ccc([N+](=O)[O-])cc1
inactive: outcome [1] | Potency [2] | outcome [3] | outcome [4] | Potency [5] | outcome [6] | Potency [7] | Potency [8] | Potency [9]

CCN(Cc1cccc(S(=O)(=O)O)c1)c1ccc(C(=C2C=CC(=[N+](CC)Cc3cccc(S(=O)(=O)O)c3)C=C2)c2ccc(O)cc2S(=O)(=O)[O-])cc1
inactive: outcome [1] | Potency [2] | outcome [3] | outcome [10] | Potency [5] | outcome [6] | Potency [7] | Potency [8] | Potency [9]

Cc1ccc(N(CCO)CCO)cc1
inactive: outcome [1] | Potency [2] | outcome [3] | outcome [4] | Potency [5] | outcome [6] | Potency [7] | Potency [8] | Potency [9]

CC(C)N=C=NC(C)C
inactive: outcome [1] | Potency [2] | outcome [3] | outcome [4] | Potency [5] | outcome [6] | Potency [7] | Potency [8] | Potency [9]

Nc1nc(-c2ccc([N+](=O)[O-])cc2)cs1
inactive: outcome [1] | Potency [2] | outcome [3] | outcome [10] | Potency [5] | outcome [6] | Potency [7] | Potency [8] | Potency [9]

Cc1c[nH]c2ccccc12
inactive: outcome [1] | Potency [2] | outcome [3] | outcome [10] | Potency [5] | outcome [6] | Potency [7] | Potency [8] | Potency [9]

CC(C)Cc1ccc(CC(=O)O)cc1
inactive: outcome [1] | Potency [2] | outcome [3] | outcome [4] | Potency [5] | outcome [6] | Potency [7] | Potency [8] | Potency [9]

O=NN(CCCl)C(=O)NCCCl
inactive: outcome [1] | Potency [2] | outcome [3] | outcome [4] | Potency [5] | outcome [6] | Potency [7] | Potency [8] | Potency [9]

CC(=O)OC(C)C[N+](C)(C)C (stereo unspecified)
inactive: fluorescence, % of fluorescein [1] -0.0571% [at 18.6 µM] | fluorescence, % of fluorescent control [2] -0.0614% [at 18.6 µM] | activity change [3] -0.0135% [at 18.6 µM] | fluorescence, % of fluorescent control [10] 0.423% [at 18.6 µM] | fluorescence, % of fluorescent control [5] -0.0627% [at 18.6 µM] | fluorescence, % of fluorescein control [6] -0.0048% [at 18.6 µM] | fluorescence, % of fluorescent control [7] -0.0338% [at 18.6 µM] | Potency [8] | Potency [9]

Cc1cc(CCC(=O)OCCOCCOCCOC(=O)CCc2cc(C)c(O)c(C(C)(C)C)c2)cc(C(C)(C)C)c1O
inactive: outcome [1] | Potency [2] | outcome [3] | Potency [5] | outcome [6] | Potency [7] | Potency [8]

C/C(C=O)=C\c1ccccc1
inactive: outcome [1] | Potency [2] | outcome [3] | outcome [4] | Potency [5] | outcome [6] | Potency [7]

Cc1ccc(S(=O)(=O)NC(=O)NC2CCCCC2)cc1
inactive: outcome [1] | Potency [2] | outcome [3] | outcome [10] | Potency [5] | outcome [6] | Potency [7] | Potency [8] | Potency [9]

CC1CCc2nccnc21 (stereo unspecified)
inactive: outcome [1] | Potency [2] | outcome [3] | Potency [5] | outcome [6] | Potency [7]

O=C(NC(Cc1cc(=O)[nH]c2ccccc12)C(=O)O)c1ccc(Cl)cc1 (stereo unspecified)
inactive: outcome [1] | Potency [2] | outcome [3] | outcome [4] | Potency [5] | outcome [6] | Potency [7] | Potency [8]

CCN(Cc1cccc(S(=O)(=O)O)c1)c1ccc(C(=C2C=CC(=[N+](CC)Cc3cccc(S(=O)(=O)O)c3)C=C2)c2ccccc2S(=O)(=O)[O-])cc1
inactive: outcome [1] | Potency [2] | outcome [3] | outcome [4] | Potency [5] | outcome [6] | Potency [7]

CC(=O)C(=O)CC(C)C
inactive: outcome [1] | Potency [2] | outcome [3] | Potency [5] | outcome [6] | Potency [7] | Potency [8]

OCC(CO)n1cnc(-c2ccc(F)cc2)c1-c1ccnc(Oc2ccccc2)n1
inactive: outcome [1] | Potency [2] | outcome [3] | outcome [4] | Potency [5] | outcome [6] | Potency [7] | Potency [8]

CCN(CC)c1ccc(C(=C2C=CC(=[N+](CC)CC)C=C2)c2ccc(S(=O)(=O)O)cc2S(=O)(=O)[O-])cc1
inactive: outcome [1] | Potency [2] | outcome [3] | outcome [4] | Potency [5] | outcome [6] | Potency [7] | Potency [8] | Potency [9]

Nc1ccc(N=Nc2ccc(N)cc2)cc1
inactive: outcome [1] | Potency [2] | outcome [3] | outcome [4] | Potency [5] | outcome [6] | Potency [7]

CCC(=O)OCc1ccc(OC)cc1
inactive: outcome [1] | Potency [2] | outcome [3] | outcome [10] | Potency [5] | outcome [6] | Potency [7] | Potency [8] | Potency [9]

CCN(CC)CCOc1ccccc1C(=O)CCc1ccccc1
inactive: outcome [1] | Potency [2] | outcome [10] | outcome [4] | Potency [5] | outcome [6] | Potency [7]

CC(O)Cn1cnc2c1c(=O)n(C)c(=O)n2C (stereo unspecified)
inactive: fluorescence, % of fluorescein [1] -0.0718% [at 18.6 µM] | fluorescence, % of fluorescent control [2] -0.136% [at 18.6 µM] | activity change [3] -0.0176% [at 18.6 µM] | fluorescence, % of Rose Bengal [4] -0.131% [at 18.6 µM] | fluorescence, % of fluorescent control [5] -0.0952% [at 18.6 µM] | fluorescence, % of fluorescein control [6] -0.0191% [at 18.6 µM] | fluorescence, % of fluorescent control [7] 0.0234% [at 18.6 µM]

c1ccc(CCCc2ccncc2)cc1
inactive: outcome [1] | Potency [2] | outcome [3] | outcome [4] | Potency [5] | outcome [6] | Potency [7] | Potency [8]

CC(=O)C(C)=O
inactive: outcome [1] | Potency [2] | outcome [3] | outcome [10] | Potency [5] | outcome [6] | Potency [7] | Potency [8] | Potency [9]

CC1=CC[C@@]23C[C@@H]1C(C)(C)[C@@H]2CC[C@H]3C
inactive: outcome [1] | Potency [2] | outcome [3] | outcome [4] | Potency [5] | outcome [6] | Potency [7] | Potency [8] | Potency [9]

CC(C)(C)CCCCCCOC(=O)c1ccccc1C(=O)OCCCCCCC(C)(C)C
inactive: outcome [1] | Potency [2] | outcome [10] | outcome [4] | Potency [5] | outcome [6] | Potency [7] | Potency [8]

C1CCCCC1
inactive: outcome [1] | Potency [2] | outcome [10] | Potency [5] | outcome [6] | Potency [7] | Potency [8] | Potency [9]

CCC(CO)(CO)CO
inactive: outcome [1] | Potency [2] | outcome [10] | outcome [4] | Potency [5] | outcome [6] | Potency [7] | Potency [8] | Potency [9]

CCN(CC)c1cccc(O)c1
inactive: outcome [1] | Potency [2] | outcome [10] | outcome [4] | Potency [5] | outcome [6] | Potency [7] | Potency [8] | Potency [9]

Nc1ccc(NC(=O)c2ccc(N)cc2)cc1
inactive: outcome [1] | Potency [2] | outcome [4] | Potency [5] | outcome [6] | Potency [7]
